Assay outcomes: PubChem, The Scripps Research Institute Molecular Screening Center
ssDAF-12 act: activates DAF-12 receptor from parasite S. stercoralis; HEK293 ssDAF-12/GRIP1 lit1-tk-luc reporter, luminescence; % of 3 µM dafachronic acid response; activation, % at 6.8 µM; 370,000 tested, 1% active; AID 652126;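 active means activation above the mean over all tested compounds plus 3 SD, cut at about 0.9% in these data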;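 further: 0% = DMSO-only wells and 100% = 3 µM delta7-dafachronic acid wells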
SMARCA2 activ: increases SMARCA2 function in MMTV reporter cells; activation, % at 9.1 µM; 370,000 tested, 1% active; MG213 cells, MMTV-luciferase reporter, dexamethasone, overnight; in the data active means activation above about 7.8%;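 further: 0% = vehicle wells and 100% = reference activator wells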
hgDAF-12 ag: activates the H. glycines DAF-12 receptor ligand-binding domain | HEK293 GAL4-hgDAF12 UAS-luciferase reporter, agonist luminescence; normalized to butyrate control | activation, % at 6.8 µM | 370,000 tested, 1.8% active | AID 687014;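 active means activation above a cutoff set at the mean of all screened compounds plus 3 SD, cut at about 10% in these data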;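 further: 0% = DMSO wells and 100% = sodium butyrate wells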
hcDAF12 agonist: H. contortus DAF-12 activation, primary screen. HEK293 hcDAF-12 lit1-tk-luc reporter, luminescence; 0% DMSO, 100% Δ7-dafachronic acid. activation, % at 6.8 µM. 370,000 tested, 1.4% active;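 active means activation above the mean of all tested compounds plus 3 SD, cut at about 5.5% in these data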;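 further: 100% = response to 3 µM Δ7-dafachronic acid high control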
DAX1 inh-1: inhibitors of DAX1 repression of SF-1 activated StAR promoter | HEK293T StAR-luciferase reporter, SF-1/DAX-1 repression relief | inhibition, % at 6.8 µM | 370,000 tested, 1.1% active | AID 652010;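 active means inhibition above the mean over all tested compounds plus 3 SD, cut at about 3.6% in these data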;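 further: 0% = DAX-1 cells with DMSO and 100% = cells lacking DAX-1 with DMSO; higher inhibition means more luminescence from relief of DAX-1 repression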
DAX1 inh-2: inhibitors of human orphan nuclear receptor DAX1 (NR0B1); HEK293 Gal4-DAX1 luciferase reporter, luminescence; inhibition, % at 6.75 µM; 340,000 tested, 0.99% active; AID 504766;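 active means inhibition above the mean over all tested compounds plus 3 SD, cut at about 4.2% in these data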;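 further: 0% = DAX1-transfected cells with DMSO and 100% = empty-vector control cells with DMSO; inhibition shows as a rise in luminescence from relieved DAX1 repression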
Target sequence (P51843 207-470 limits assumed): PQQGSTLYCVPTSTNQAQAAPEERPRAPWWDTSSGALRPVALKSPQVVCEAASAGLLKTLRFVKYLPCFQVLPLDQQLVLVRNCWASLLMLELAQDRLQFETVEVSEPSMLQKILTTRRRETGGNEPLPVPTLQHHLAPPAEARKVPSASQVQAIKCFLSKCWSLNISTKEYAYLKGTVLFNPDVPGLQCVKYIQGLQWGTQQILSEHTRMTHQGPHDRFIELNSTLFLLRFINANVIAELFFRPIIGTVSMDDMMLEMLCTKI
SMARCA2 act conf: confirmation of SMARCA2 (BRM) function activators | shares compounds with SMARCA2 activ | MG213 cells, MMTV-luciferase with dexamethasone, luminescence, overnight; MG213 cells expressing E1A, Rb sequestered; DMSO wells 0%, reference activator 100% | activation, % at 9.1 µM | 3,500 tested, 30% active;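 active means activation above its plate's cutoff, the mean activation of tested wells plus 3 SD, cut at about 7.9% in these data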
VP16 Luc act: GAL4-VP16 reporter activation counter-screen; 3,500 tested, 41% active; activation, % at 9.1 µM; shares compounds with SMARCA2 activ; AID 686939; HEK293 GAL4-VP16 pG5luc reporter, luciferase luminescence; scaled: DMSO wells 0%, SAHA wells 100%;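 active means activation above the solvent-only control well mean plus 3 SD, averaged across control plates, cut at about 5.2% in these data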
LXR ag: counter-screen for hcDAF-12 agonists: agonists of human LXR-beta | HEK293 Gal4-LXR tk-luc reporter, luminescence, 24 h; normalized: DMSO 0%, positive control 100% | 3,400 tested, under 10 active | activation, % at 6.8 µM | shares compounds with hcDAF12 agonist | AID 743027;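 active means mean percent activation of the reporter above a cutoff set as the average over tested compounds plus their standard deviation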
Target sequence (P55055 whole entry, looked up, the tested form may be a part): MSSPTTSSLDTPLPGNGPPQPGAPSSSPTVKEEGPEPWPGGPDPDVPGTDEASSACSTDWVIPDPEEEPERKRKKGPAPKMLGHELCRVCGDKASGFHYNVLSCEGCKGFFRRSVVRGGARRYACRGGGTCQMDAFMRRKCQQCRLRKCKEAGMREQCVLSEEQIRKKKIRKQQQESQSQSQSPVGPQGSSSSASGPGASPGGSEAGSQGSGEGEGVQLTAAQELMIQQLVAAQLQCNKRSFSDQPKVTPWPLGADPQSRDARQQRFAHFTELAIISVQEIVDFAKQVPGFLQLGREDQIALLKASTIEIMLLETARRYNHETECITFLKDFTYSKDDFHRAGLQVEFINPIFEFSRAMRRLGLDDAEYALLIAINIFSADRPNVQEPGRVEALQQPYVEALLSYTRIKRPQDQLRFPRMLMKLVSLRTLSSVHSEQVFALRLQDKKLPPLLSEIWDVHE
hcDAF12 conf: hcDAF-12 agonism, confirmation assay; 3,400 tested, 61% active; activation, % at 6.8 µM; HEK293 hcDAF-12 lit1-tk-luc reporter, luminescence; % of Δ7-dafachronic acid response; AID 743032; shares compounds with hcDAF12 agonist;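 active means mean activation across triplicate tests above the threshold derived from the earlier primary screen, cut at about 5.5% in these data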;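 further: 0% = DMSO only wells and 100% = 3 µM Δ7-dafachronic acid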
hgDAF12 conf: confirmation of H. glycines DAF-12 agonists; HEK293 GAL4-hgDAF12 luciferase reporter, agonist mode; percent of butyrate response; shares compounds with hgDAF-12 ag; activation, % at 6.8 µM; AID 743050; 3,300 tested, 80% active;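 active means mean activation over triplicate wells above the hit cutoff derived from the earlier primary screen, cut at about 11% in these data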;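 further: 0% = DMSO low control and 100% = 2 mM sodium butyrate high control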
LXRb DAF12 ctr: activates human LXR-beta, counter-screen for DAF-12 agonists. HEK293 Gal4-LXR luciferase reporter, 24 h. activation, % at 6.8 µM. 3,300 tested, under 10 active. AID 743051. shares compounds with hgDAF-12 ag;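 active means mean activation of the triplicate above a set limit carried over from the primary screen, none filed active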
Active calls of the source: *. Most compounds without a hit are left out; they make up all but 4.8% or so of the library.

How did Cc1ccc(NC(=O)c2ccc3snnc3c2)cc1 do in these assays?
ssDAF-12 act: -1; SMARCA2 activ: 9.2*; hgDAF-12 ag: 16*; hcDAF12 agonist: 2; DAX1 inh-1: 2; DAX1 inh-2: 0; SMARCA2 act conf: 3; VP16 Luc act: 12*; hgDAF12 conf: 16*; LXRb DAF12 ctr: 0

Results for Cc1cccc(/C(N)=N/OC(=O)c2ccco2)c1 ?
ssDAF-12 act: 1.4*; SMARCA2 activ: 9.3*; hgDAF-12 ag: 18*; hcDAF12 agonist: 6.6*; DAX1 inh-1: 3.7*; DAX1 inh-2: 1; SMARCA2 act conf: 19*; VP16 Luc act: 11*; LXR ag: 1; hcDAF12 conf: 4; hgDAF12 conf: 19*; LXRb DAF12 ctr: 1

What do the screens show for `Cc1nc(N)sc1N=Nc1ccc(Br)cc1`?
ssDAF-12 act: 1.5*; SMARCA2 activ: 5; hgDAF-12 ag: 17*; hcDAF12 agonist: 8.6*; DAX1 inh-1: 3.9*; DAX1 inh-2: 5.4*; LXR ag: 1; hcDAF12 conf: 4; hgDAF12 conf: 21*; LXRb DAF12 ctr: 1

How did Cc1onc(C(=O)Nc2c(C)n(C)n(-c3ccccc3)c2=O)c1[N+](=O)[O-] do in these assays?
ssDAF-12 act: -1; SMARCA2 activ: 2; hgDAF-12 ag: -2; hcDAF12 agonist: 0; DAX1 inh-1: 1; DAX1 inh-2: -1

Results for CCOC(=O)/C=C1/SCC(=O)N1CC(=O)Nc1ccccc1OC(F)F ?
ssDAF-12 act: -1; SMARCA2 activ: -4; hgDAF-12 ag: -4; hcDAF12 agonist: 1; DAX1 inh-1: -1; DAX1 inh-2: 3

What do the screens show for `CCCCc1cc(=O)oc2cc(OC3CCCCC3=O)ccc12` (stereo not given)?
ssDAF-12 act: -1; SMARCA2 activ: -1; hgDAF-12 ag: 1; hcDAF12 agonist: 1; DAX1 inh-1: 0; DAX1 inh-2: 1

Results for S=C(Nc1cc(Cl)cc(Cl)c1)N1CCN(c2ccccn2)CC1 ?
ssDAF-12 act: -1; SMARCA2 activ: -2; hgDAF-12 ag: 2; hcDAF12 agonist: 1; DAX1 inh-1: -1; DAX1 inh-2: -1

What do the screens show for `N/C(=N\OC(=O)c1ccccc1Cl)c1cccnc1`?
ssDAF-12 act: 1.9*; SMARCA2 activ: 8.8*; hgDAF-12 ag: 15*; hcDAF12 agonist: 9.7*; DAX1 inh-1: 3; DAX1 inh-2: 1; SMARCA2 act conf: 18*; VP16 Luc act: 7.8*; LXR ag: 1; hcDAF12 conf: 6.4*; hgDAF12 conf: 14*; LXRb DAF12 ctr: 1

How did O=C(NN=C1C2CC3CC1CC(Cl)(C3)C2)c1ccccn1 do in these assays?
ssDAF-12 act: 0; SMARCA2 activ: 9.1*; hgDAF-12 ag: 14*; hcDAF12 agonist: 6.2*; DAX1 inh-1: 3; DAX1 inh-2: 1; SMARCA2 act conf: 7; VP16 Luc act: 2; hgDAF12 conf: 5; LXRb DAF12 ctr: 0

What do the screens show for `Oc1ccc(-c2cnc(-c3ccc(O)cc3)nc2)cc1`?
ssDAF-12 act: 1.2*; SMARCA2 activ: 13*; hgDAF-12 ag: 17*; hcDAF12 agonist: 6.9*; DAX1 inh-1: 3; DAX1 inh-2: -2; SMARCA2 act conf: 12*; VP16 Luc act: 11*; LXR ag: 3; hcDAF12 conf: 8.7*; hgDAF12 conf: 17*; LXRb DAF12 ctr: 1

What do the screens show for `Cc1ccc(S(=O)(=O)Nc2nc(-c3ccccc3)cs2)cc1`?
ssDAF-12 act: -1; SMARCA2 activ: -4; hgDAF-12 ag: 0; hcDAF12 agonist: -1; DAX1 inh-1: 0; DAX1 inh-2: 1

Results for Cc1cc(NC(=O)c2ccccc2)sc1C ?
ssDAF-12 act: 0; SMARCA2 activ: 19*; hgDAF-12 ag: 19*; hcDAF12 agonist: 9.9*; DAX1 inh-1: 4; DAX1 inh-2: 0; SMARCA2 act conf: 8; VP16 Luc act: 8.6*; LXR ag: 1; hcDAF12 conf: 5; hgDAF12 conf: 17*; LXRb DAF12 ctr: 1

Results for Nc1ccc2c(=O)[nH][nH]c(=O)c2c1 ?
ssDAF-12 act: 0; SMARCA2 activ: -1; hgDAF-12 ag: 3; hcDAF12 agonist: -2; DAX1 inh-1: -1; DAX1 inh-2: -1

Results for Cc1ccc(N2CN(CCc3ccccc3)CNC2=S)cc1 ?
ssDAF-12 act: -1; SMARCA2 activ: 1; hgDAF-12 ag: -1; hcDAF12 agonist: 0; DAX1 inh-1: 0; DAX1 inh-2: 1

What do the screens show for `O=c1[nH]c(/C=C/c2ccccc2Cl)nc2ccccc12`?
ssDAF-12 act: 0; SMARCA2 activ: 8.6*; hgDAF-12 ag: 14*; hcDAF12 agonist: 2; DAX1 inh-1: 2; DAX1 inh-2: 2; SMARCA2 act conf: 13*; VP16 Luc act: 9.1*; hgDAF12 conf: 21*; LXRb DAF12 ctr: 1

Results for O=C(CCc1nnc(C2(c3ccc(Cl)cc3)CCC2)o1)N1CCCC(O)C1 (stereo not given) ?
ssDAF-12 act: -1; SMARCA2 activ: -2; hgDAF-12 ag: 1; hcDAF12 agonist: 2; DAX1 inh-1: -1; DAX1 inh-2: 0

How did Cc1ccc(Nc2nc(-c3cccs3)cs2)nc1 do in these assays?
ssDAF-12 act: 1; SMARCA2 activ: -3; hgDAF-12 ag: 15*; hcDAF12 agonist: 13*; DAX1 inh-1: 4.0*; DAX1 inh-2: 2; LXR ag: 2; hcDAF12 conf: 14*; hgDAF12 conf: 9; LXRb DAF12 ctr: 1
